The results in this text go back to PubChem BioAssay AID488890 (Southern Research Specialized Biocontainment Screening …, 2010).

Among all 320,000 compounds or so, about 1,300 (0.41%) were called active. Another 3% or so got no clear call; they are omitted. The rule behind the calls is not given here. Only a sample is shown. Results with a measured potency or affinity are listed apart.

The test can be described thus: growth inhibition of non-replicating M. tuberculosis (AID 488890).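 Note: plate controls were DMSO cells for no effect and high antibiotic wells for full effect.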 The note with it: Mycobacterium tuberculosis non-replicating, at 25 µM, stronger effect = higher value.
By inhibition is commonly meant the drop in the measured response relative to a control, in per cent. For the compound `CCOC(=O)CNC(=O)N1CCc2ccc(NC(=O)c3ccccc3OC)cc2C1`, the inhibition worked out at 44.4%.
Turning to `CCN(C(=O)COC(=O)c1cccc(S(=O)(=O)N2CCOCC2)c1)C1CCS(=O)(=O)C1` (stereo unspecified), the inhibition is -11%.
As for `Cc1cccc2c(=O)cc(C(F)(F)F)[nH]c12`, the inhibition is 52.3%.
`O=c1cc(C(F)(F)F)[nH]c2ccccc12`: the inhibition is -4.11%.
As for `O=C(O)CCCNS(=O)(=O)c1ccc(NCc2ccccc2)c(C(=O)O)c1`, the inhibition was -9.34%.
`CC1=NN(C(=O)c2ccccc2Cl)C(O)(c2cccnc2)C1` (stereo unspecified): the inhibition is -11.1%.
Regarding `CC1=NN(C(=O)CCc2ccccc2)C(O)(c2ccncc2)C1` (stereo unspecified), the inhibition was -17.3%.
Regarding `Nc1ccc(C(=O)N2N=C(c3ccccc3)CC2(O)C(F)(F)F)cc1` (stereo unspecified), the inhibition worked out at 18.4%.
Turning to `CCC1(O)CC(C(=O)OC)=NN1C(=O)c1ccccc1` (stereo unspecified), the inhibition amounted to 50.2%.
Take `COC(=O)C1=NN(C(=O)c2ccc(C)cc2)C(O)(c2ccc(Cl)cc2)C1` (stereo unspecified): the inhibition was determined as 68.2%.
`O=C(c1ccccc1)N1N=C(c2ccccc2)CC1(O)C(F)(F)F` (stereo unspecified): the inhibition amounted to 66.9%.
Regarding `CC1=NN(C(=O)c2ccccc2Br)C(O)(c2cccnc2)C1` (stereo unspecified), the inhibition amounted to 1.25%.
The figure for `CCOC(=O)N1N=C(c2ccccc2)CC1(O)C(F)(F)F` (stereo unspecified) is -6.72%.
As to `CC(=O)Nc1sc(C)c(C)c1C(=O)OCC(=O)Nc1ccccc1`, the inhibition was 6.17%.
With `CSc1ncccc1C(=O)OCc1ccc([N+](=O)[O-])cc1`, the inhibition was 39.8%.
On to `COc1ccc(C(=O)N/N=C2\CCc3ccccc32)cc1OC`, for which the inhibition is -1.04%.
As for `Cc1cccc(NC(=O)C[n+]2ccccc2)c1`, the inhibition was determined as 16.1%.
The figure for `Cc1c(NC(=O)COC(=O)c2cc(-c3ccc(-c4ccccc4)cc3)nc3ccccc23)c(=O)n(-c2ccccc2)n1C` is -36%.
The figure for `NC(=O)c1nsc(C(=O)N(c2cccc(F)c2)C(C(=O)NCC2CCCO2)c2c[nH]c3ccccc23)c1N` (stereo unspecified) is 29.5%.
As for `CC1=NN(C(=O)c2ccco2)C(O)(c2ccccc2)C1` (stereo unspecified), the inhibition came to 70.5%.
The figure for `O=C(c1ccco1)N1N=C(c2ccc(Cl)cc2)CC1(O)C(F)(F)F` (stereo unspecified) is 58%; for `CC1=NN(C(=O)Cc2ccccc2)C(O)(c2cccnc2)C1` (stereo unspecified) it is -2.18%; for `O=C(c1ccccc1)N1N=C(c2ccc(F)cc2)CC1(O)C(F)(F)F` (stereo unspecified) it is 67.9%.
As for `C=CCn1c(SCC(=O)Nc2ccccc2OC)nc2c([nH]c3ccccc32)c1=O`, the inhibition is -4.69%.
Consider `COc1ccccc1-c1nnc(SCc2nc3ccccc3[nH]2)n1C`, for which the inhibition is 25.9%.
As for `O=C(Nc1cccc(F)c1)Nc1ccc2c(c1)C(=O)OC2`, the inhibition was -9.41%.
For `Cc1cccc(C)c1OCC(=O)NCC1COc2ccccc2O1` (stereo unspecified), the inhibition was -21%.
`CCN1CCN(c2ccc(NC(=O)c3ccco3)cc2Cl)CC1`: the inhibition is -16.6%.
The result for `CCOC(=O)Cc1c(C)nc2c(-c3ccccc3)c(C)[nH]n2c1=O` reads 23.1%; that for `CCOC(=O)Cc1c(C)nc2c(-c3cccc(Br)c3)cnn2c1C`, -10.5%.
For the compound `CCOC(=O)Cc1cc(=O)n2[nH]cc(-c3ccc(Cl)cc3)c2n1`, the inhibition turned out to be 81.6%.
`CCOC(=O)Cc1c(C)nc2c(C#N)c[nH]n2c1=O`: the inhibition is -14.1%.
With `CC1=CC(C)(C)Nc2ccc(OS(=O)(=O)c3ccc(C)cc3)cc21`, the inhibition was -0.67%.
In the case of `CN(C)S(=O)(=O)n1ccnc1`, the inhibition was -7.18%.
Take `c1cnc2nc(-c3ccc4c(c3)OCO4)cn2c1`: the inhibition was found to be 14.6%.
The result for `Oc1ccc(-c2nc3ncccn3c2Nc2ccc3c(c2)OCO3)cc1` reads 0.55%.
With `COCCn1c(SCC(=O)NC(=O)NC2CCCC2)nc2ccccc2c1=O`, the inhibition was -3.24%.
Regarding `CN(C)CCCNC(=O)CC1C[C@H](C(=O)N2CCOCC2)[C@@]2(CCC3CCCC3)c3[nH]c4ccccc4c3CCN2C1=O` (stereo partly specified), the inhibition came out at 48.7%.
For `CC(C)(C)NCc1ccccc1OCc1cccs1`, the inhibition came to 6.2%.
Turning to `CC(C)COc1ccc(Br)cc1CNC(C)(C)C`, the inhibition was 72%.
On to `C=CCOc1ccc(Br)cc1CNC(C)(C)C`, for which the inhibition stood at 54.2%.
As to `Cn1nnc(NCc2cc(Br)ccc2OCc2cccs2)n1`, the inhibition is 24.3%.
With `CC1CCCCN1CCn1c(=S)[nH]c2cc3c(cc2c1=O)OCO3` (stereo unspecified), the inhibition came out at 9.55%.
`Cc1c(/C=C2\NC(=O)NC2=O)c2ccccc2n1C`: the inhibition was found to be 16.4%.
Regarding `O=c1cc(O)n(Cc2ccc(F)cc2)c(=O)[nH]1`, the inhibition is -1.55%.
As to `CCOCCCNC(=O)C1CCC(CNS(=O)(=O)c2cccc3nsnc23)CC1` (stereo unspecified), the inhibition is -10.5%.
For `COc1cccc2cc(C(=O)c3ccccc3)oc12`, the inhibition came to 77.7%.
In the case of `COc1ccc(C(=O)c2cc3cccc(OC)c3o2)cc1`, the inhibition amounted to 70.7%.
On to `O=C(COc1ccccc1Cl)N1CCN(C(=O)c2ccco2)CC1`, for which the inhibition is 6.78%.
For `CCOCCOC(=O)c1[nH]c2c(c1C)C(=O)CC(c1cccs1)C2` (stereo unspecified), the inhibition was found to be 5.49%.
Regarding `Cc1[nH]c2ccc(Br)cc2c(=O)c1CN1CCCCC1`, the inhibition was 6.69%.
For the compound `COC(=O)C(/C=N/OCc1ccc([N+](=O)[O-])cc1)NC(=O)c1ccccc1` (stereo unspecified), the inhibition is 1.7%.
In the case of `CO/N=C/CC(=O)Nc1ccc(F)cc1F`, the inhibition is -1.66%.
The figure for `O=C(Cc1ccc([N+](=O)[O-])cc1)Nc1ccc(Cl)cc1` is 12.6%.
For the compound `O=C(C/C=N\OCc1ccc(Cl)cc1Cl)Nc1ccccc1`, the inhibition was 55.5%.
On to `O=C(O)CC(Cc1ccc(Cl)cc1)C(=O)Nc1ccc([N+](=O)[O-])cc1` (stereo unspecified), for which the inhibition came to 7.55%.
For the compound `O=C(CCNC(=O)c1ccc([N+](=O)[O-])cc1)Nc1ccc(F)cc1F`, the inhibition was determined as 69.1%.
As for `O=C(NCCCCc1ccccc1)C1CC(c2cccc(F)c2)=NO1` (stereo unspecified), the inhibition amounted to 9.38%.
The figure for `Nn1c(-c2ccccc2)nc2ccccc2c1=O` is -12.5%; for `O=C(O)c1cnc(-c2ccccc2)nc1Sc1cccc(Cl)c1` it is 53.3%; for `CCC(CC)NC(=O)COC(=O)c1cc(SC)ccc1Cl` it is 28.5%.
As to `CCOc1ccccc1N1CCN(CC(O)COC2CCCc3ccccc32)CC1` (stereo unspecified), the inhibition came out at 59.7%.
As to `CN(C)C(=O)CSc1nnc([C@H](Cc2c[nH]c3ccccc23)NC(=O)OC(C)(C)C)o1`, the inhibition is -0.86%.
As to `CC(CCc1ccc(O)cc1)NC1c2ccccc2-c2ccccc21` (stereo unspecified), the inhibition is 43.3%.
The result for `CC(C)=N/N=C1\NC(=O)C(C)S1` (stereo unspecified) reads 54%.
For the compound `O=C(CNC(=O)N1CC(=O)Nc2ccccc21)Nc1ccccc1F`, the inhibition was -10.2%.
On to `COc1ccc(/C=C2\SC(=N)N(c3nccs3)C2=O)cc1OC`, for which the inhibition was -5.11%.
Regarding `N=C1S/C(=C\c2ccco2)C(=O)N1c1ccc2c(c1)OCO2`, the inhibition came out at 0.43%.
For `CN(C1CCCCC1)S(=O)(=O)c1cccc(C(=O)Nc2ccccn2)c1`, the inhibition amounted to 25.5%.
The figure for `CCOP(=O)(Cc1cc(C(=O)CC)c(C)o1)OCC` is -21.9%; for `O=c1ccnc(Sc2ncccc2[N+](=O)[O-])[nH]1` it is 37.6%.
In the case of `Cc1ccc(Sc2ncccc2[N+](=O)[O-])cc1`, the inhibition was determined as 23.3%.
With `O=[N+]([O-])c1cccnc1Sc1ccc(F)cc1`, the inhibition was 18.3%.
Take `CC(C)(C)c1csc(Sc2ncccc2[N+](=O)[O-])n1`: the inhibition was 19.4%.
With `CCn1c(=O)n(-c2ccc(Cl)cc2)c(=O)c2c3c(sc21)COC(C)(C)C3`, the inhibition turned out to be 5.56%.
As to `O=C(COC(=O)Cc1ccsc1)Nc1ccc(Cl)cc1F`, the inhibition was 70.1%.
Take `CC(C)(C)OC(=O)CNC(=O)c1[nH]cnc1C(=O)NC1CCNCC1`: the inhibition is -8.53%.
As to `Cc1ccc(OCCCC(=O)NCc2ccco2)cc1`, the inhibition amounted to 53.7%.
With `COc1ccc(OCCCC(=O)NCc2ccco2)cc1`, the inhibition was 56.7%.
Consider `CC1CCN(C(=O)c2cc3c(=O)n4ccccc4nc3s2)CC1`, for which the inhibition is -10.7%.
In the case of `CCCCN(C)Cc1c(C)[nH]c2ccc(C)cc2c1=O`, the inhibition was 3.45%.
`CC(CCc1ccccc1)NC(=O)c1ccc(F)cc1` (stereo unspecified): the inhibition was 65.9%.
In the case of `CN(C)CCCN(C(=O)c1ccc(S(=O)(=O)N2CCCCC2)cc1)c1nc2cc3c(cc2s1)OCO3`, the inhibition amounted to 20.6%.
As to `CSCCOC(=O)COc1ccc(/C=N/NC(=O)c2nn(C)cc2Cl)cc1`, the inhibition came to 75.7%.
Regarding `CC(C)c1ccc(/C=N/NC(=O)c2c(Cl)cnn2C)cc1`, the inhibition was -10.4%.
With `COc1cc(CN2CCN(Cc3ccc(SC)cc3)CC2)cc(OC)c1O`, the inhibition was -26.9%.
On to `N/C(=N\N=C\c1cccs1)SC1CC(=O)N(c2cccc([N+](=O)[O-])c2)C1=O` (stereo unspecified), for which the inhibition was -1.1%.
Regarding `COc1ccc(N(CN2C(=O)c3ccccc3C2=O)C(=O)C(C)C)cc1`, the inhibition was 2.08%.
Take `CC(C)C(=O)Nc1ncc(Cc2ccc(Cl)cc2)s1`: the inhibition turned out to be 32.4%.
With `CC(=O)Nc1ncc(Cc2cccc(Cl)c2)s1`, the inhibition worked out at 36.5%.
On to `O=C(Nc1ncc(Cc2ccccc2)s1)C1COc2ccccc2O1` (stereo unspecified), for which the inhibition worked out at 64%.
Regarding `Cc1ccc(Cc2cnc(NC(=O)c3ccco3)s2)cc1`, the inhibition was 79%.
The figure for `O=C(Nc1ncc(Cc2ccccc2Cl)s1)c1ccc([N+](=O)[O-])cc1` is -27.1%; for `CC(C)C(=O)Nc1ncc(Cc2ccccc2Cl)s1` it is 4.24%.
For `Cc1ccc(C(=O)Nc2ncc(Cc3ccc(F)cc3)s2)o1`, the inhibition is 13.4%.
The figure for `Cc1ccc(C(=O)Nc2ncc(Cc3ccccc3)s2)o1` is 32.2%; for `O=C(CSc1oc(-c2ccc(F)cc2)nc1S(=O)(=O)c1ccccc1)NCC1CCCO1` (stereo unspecified) it is -4.84%; for `CCc1cc(CNC(=O)c2ccc(OC3CCN(CCc4ccccc4)CC3)cc2)on1` it is 4.71%.
For the compound `CN(CC(=O)Nc1cccc(F)c1)C(=O)c1ccccc1Cc1ccccc1`, the inhibition was -4.13%.
Consider `O=C(NCc1ccco1)c1cccc(S(=O)(=O)N2CCCCC2)c1`, for which the inhibition was found to be 16.4%.
As to `CCN1CCN(C(=O)/C(=C/c2ccco2)NC(=O)c2ccccc2)CC1`, the inhibition is -2.48%.
The figure for `O=C(CCC(=O)N1CCOc2ccccc21)N1CCCCC1` is -34.4%; for `CN(C)CCCN(C(=O)c1ccc(N2C(=O)CCC2=O)cc1)c1nc2c(F)cccc2s1` it is -7.06%.
Turning to `CCN1CCCC1CNC(=O)C(=O)NC(C)c1ccccc1` (stereo unspecified), the inhibition came to 5.13%.
`COCc1cc(=O)[nH]c(SCC(=O)c2ccccc2)n1`: the inhibition is -7.52%.
`O=C(O)c1cccc(-n2sc3ccccc3c2=O)c1`: the inhibition was -0.63%.
`O=c1c2ccccc2sn1-c1ccc(F)cc1`: the inhibition was -1.44%.
In the case of `CC1(C)CC(=O)C2=C(C1)OC1=C(C(=O)CC(C)(C)C1)C2c1ccccc1`, the inhibition was -3.44%.
Consider `Cc1ccc(NC(=O)CN(C)C2CCCCC2)cc1Cl`, for which the inhibition is 72.6%.
Turning to `Cc1ccc(NC(=O)CN2CCCCCC2)cc1Br`, the inhibition amounted to 5.31%.
The result for `CN(CC(=O)Nc1ccc(S(N)(=O)=O)cc1)C1CCCCC1` reads -0.54%.
Turning to `COc1ccc(NC(=O)CN(C)C2CCCCC2)cc1Cl`, the inhibition came to 33.9%.
The result for `CCC(=O)Nc1ccc2oc(-c3cccc(C)c3)nc2c1` reads -26.3%; that for `COCC(=O)Nc1ccccc1C(=O)Nc1ccc(OC)cc1`, -1.58%.
As for `COc1ccc(CCN(C)C2CCCN(S(C)(=O)=O)C2)cc1OC` (stereo unspecified), the inhibition is -23.7%.
For `O=C(CN1CCN(c2ccccc2F)CC1)c1c[nH]c2ccccc12`, the inhibition was 4%.
